Among the data in PMC8384837, “Expanding the binding specificity for RNA recognition by a PUF domain” are binding signal values, retold here.

For the first assay, the target named is PUM1 PUF domain R5-RFK (Homo sapiens, UniProt Q14671 828-1176, C1007R;R1008F;Q1011K). Description: yeast three-hybrid, YBZ-1, SC-Leu-His + 0.5 mM 3-AT, 4 days. The following applies: tags: N-Gal4 AD-HA kept; label: inside an RPR1-promoter hybrid RNA with tandem MS2 sites; ssRNA. The method in brief: (§1)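 Pumilio-1 PUF domain libraries, randomized (NNK) at the three base-contacting residues of each repeat, were co-expressed with matching RNA elements from a centromeric plasmid in strain YBZ-1 (LexA–MS2 coat fusion, HIS3 reporter). Transformants were plated on SC-Leu (input) and SC-Leu-His + 0.5 mM 3-AT (selection) for four days, and repeat regions were PCR-amplified and Illumina-sequenced. The interaction score is the log2 change in variant frequency from input to selection, with pseudocount 1 where absent.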
As for “GGCUAGAACUAGUGGAUCCCCCGGCGCCCGGCGGCUCGAGCCCGGGUAAGUGUUAAUAGUCUGCAUGCCGCCGGGCGCCAUGCCUGCAGGUCGACUCUAGAAAACAUG”, the binding signal was 5.38 log2 enrichment (interaction score). The same measure, in the same setting: under “GGCUAGAACUAGUGGAUCCCCCGGCGCCCGGCGGCUCGAGCCCGGGUAAGUGUCAAUAGUCUGCAUGCCGCCGGGCGCCAUGCCUGCAGGUCGACUCUAGAAAACAUG” stands 5.3 log2 enrichment (interaction score); under “GGCUAGAACUAGUGGAUCCCCCGGCGCCCGGCGGCUCGAGCCCGGGUAAGUGUAAAUAGUCUGCAUGCCGCCGGGCGCCAUGCCUGCAGGUCGACUCUAGAAAACAUG”, 4.34 log2 enrichment (interaction score).

In the next assay the target is PUM1 PUF domain R1-YLR (Homo sapiens, UniProt Q14671 828-1176, S863Y;R864L;Q867R). The assay is described as above. Conditions: tags: N-Gal4 AD-HA kept; label: inside an RPR1-promoter hybrid RNA with tandem MS2 sites; ssRNA. The method in brief: as §1
Turning to “GGCUAGAACUAGUGGAUCCCCCGGCGCCCGGCGGCUCGAGCCCGGGUAAGUGUAAAUCGUCUGCAUGCCGCCGGGCGCCAUGCCUGCAGGUCGACUCUAGAAAACAUG”, the binding signal was 3.95 log2 enrichment (interaction score). In the case of “GGCUAGAACUAGUGGAUCCCCCGGCGCCCGGCGGCUCGAGCCCGGGUAAGUGUAAAUGGUCUGCAUGCCGCCGGGCGCCAUGCCUGCAGGUCGACUCUAGAAAACAUG”, the binding signal is 2.04 log2 enrichment (interaction score). “GGCUAGAACUAGUGGAUCCCCCGGCGCCCGGCGGCUCGAGCCCGGGUAAGUGUAAAUUGUCUGCAUGCCGCCGGGCGCCAUGCCUGCAGGUCGACUCUAGAAAACAUG”: the binding signal was 5.29 log2 enrichment (interaction score).
